SMILES strings stand for the structures. The campaign covered roughly 11,000 compounds. About 310 (2.8%) were called active. Cut-off read from the data, not from the text of the source: active = activity change below about -85%; inactive = the rest. Many of the other results were omitted from the sample, so actives are more common in it than they were.

The test relates to intestinal alkaline phosphatase [Mus musculus]. Kind of test: activators of mouse IAP, confirmation, biochemical, luminescence, single concentration (AID 434970). Particulars: purified mouse IAP, CDP-Star luminescence, 30 min, at 10 µM; activation factor: measured here: IAP activation factor, stronger effect = higher value; activity change, negative = activation: stronger effect = lower value.
Consider `COc1cccc(NC(=O)CCN2CCN(c3ccccc3F)CC2)c1`, for which the activation factor is 1.09 and the activity change, negative = activation is -8.65% (inactive).
Take `COc1ccc(NC(=O)NC2CC3CCCC(C2)N3Cc2ccccc2)cc1` (configuration not stated): the activation factor was determined as 2.71 and the activity change, negative = activation was -171% (active).
The matching figures for `COc1cccc(Cn2cnc3c(NS(=O)(=O)c4ccc(Cl)cc4Cl)c(C)c(C)cc32)c1`: 0.985 and 1.45% (inactive).
The matching figures for `CCOC(=O)c1[nH]c(C)c(CN(CCc2ccccc2)C(=O)CCC(=O)O)c1C`: 0.977 and 2.3% (inactive).
As to `CC[C@]12c3[nH]c4cc(-c5ccco5)ccc4c3CCN1C(=O)[C@@H](CC(=O)NCC13CC4CC(CC(C4)C1)C3)C[C@@H]2C(=O)N1CCN(C(=O)C2CC2)CC1`, the activation factor was found to be 0.989 and the activity change, negative = activation was 1.05% (inactive).
The matching figures for `CNC[C@H]1Oc2ccc(NC(=O)Nc3ccc(OC)cc3)cc2C(=O)N([C@@H](C)CO)C[C@H]1C`: 2.23 and -123% (active).
The matching figures for `O=C(NCCCCc1ccccc1)Nc1cccc(F)c1`: 2.29 and -129% (active).
The matching figures for `Cc1c(C(=O)NCC2COc3ccccc3O2)oc2ccc(S(=O)(=O)N3CCOCC3)cc12` (configuration not stated): 1.07 and -6.7% (inactive).
In the case of `CCn1nc(C)c(CN2CCC(C(=O)Nc3cccc(-c4cccc(F)c4)c3)CC2)c1C`, the activation factor came out at 3.08 and the activity change, negative = activation is -208% (active).
The matching figures for `COCCn1c(SCC(=O)Nc2nc3ccccc3s2)nnc1-c1ccoc1C`: 0.944 and 5.6% (inactive).
The matching figures for `Cc1ccc(C(=O)Nc2nnn(C)n2)cc1`: 1.1 and -10.2% (inactive).
Consider `O=C(NCCc1ccccc1)c1nc2nc(-c3cccs3)cc(C(F)(F)F)n2n1`, for which the activation factor turned out to be 0.956 and the activity change, negative = activation was 4.4% (inactive).
The matching figures for `O=C(CCCNS(=O)(=O)c1cccs1)N1CCN(c2ccc(F)cc2)CC1`: 0.934 and 6.55% (inactive).
For `CC(C)CCNC(=O)Nc1ccc2c(c1)N(C)C(=O)CS2`, the activation factor is 1.53 and the activity change, negative = activation is -52.8% (inactive).
The matching figures for `CCN(CC)C(=O)[C@H]1CC(CC(=O)NC/C=C(\C)CCC=C(C)C)C(=O)N2CCc3c([nH]c4ccc(OC)cc34)[C@]12C` (some centres not stated): 1.25 and -24.9% (inactive).
The matching figures for `COc1ccc(N2C(=O)C3CCCN3C2c2ccccc2)cc1Cl` (configuration not stated): 0.895 and 10.5% (inactive).
The matching figures for `CC(C)Oc1ccc(/C=N/NC(=O)C(CSCc2ccccc2)NC(=O)c2ccc([N+](=O)[O-])cc2)cc1` (configuration not stated): 0.941 and 5.95% (inactive).
On to `COc1ccc(NC(=O)N(C)C[C@H]2Oc3ccc(NC(=O)Nc4ccc(C(F)(F)F)cc4)cc3C(=O)N([C@H](C)CO)C[C@@H]2C)cc1`, for which the activation factor is 1.75 and the activity change, negative = activation is -75.5% (inactive).
The matching figures for `COC(=O)c1c(NC(=O)Nc2ccc(Cl)cc2)sc(C)c1C`: 0.99 and 1% (inactive).
The matching figures for `NC(=O)NC[C@@H]1CC[C@@H](Cc2ccc(-c3ccccc3)cc2)O1`: 1.01 and -0.6% (inactive).
Regarding `O=C(Nc1cccc(-c2cccc(Cl)c2)c1)C1CCN(Cc2ccon2)CC1`, the activation factor came to 1.73 and the activity change, negative = activation is -73.1% (active).
The matching figures for `CCOc1ccccc1NC(=O)CN1CCC(NC(=O)Nc2ccccc2)CC1`: 2.99 and -199% (active).
As for `COc1cc2sc(-c3ccccc3OC)c(-c3ccc(OCCN4CCOCC4)cc3)c2cc1OC`, the activation factor amounted to 1 and the activity change, negative = activation is -0.3% (inactive).
The matching figures for `CCCc1cc(=O)[nH]c(SCC(=O)N(C)CC(=O)Nc2ccccc2CC)n1`: 0.825 and 17.6% (inactive).
The matching figures for `Cc1onc(-c2ccccc2Cl)c1C(=O)OCC(=O)c1ccc2c(c1)OCCO2`: 0.972 and 2.85% (inactive).
The matching figures for `CCN1CCN(CCC(=O)Nc2cccc(OC)c2)CC1`: 0.925 and 7.45% (inactive).
Consider `O=C(Nc1ccc(Cl)c(Cl)c1)Nc1cc(S(=O)(=O)N2CCOCC2)ccc1N1CCCC1`, for which the activation factor came to 2.53 and the activity change, negative = activation was -153% (active).
The matching figures for `COC(=O)[C@H](Cc1ccc(O)cc1)NC(=O)Cn1cnc2c(NCc3ccccc3)ncnc21`: 1.08 and -8.5% (inactive).
In the case of `FC(F)(F)c1nnc2sc(-c3cccs3)nn12`, the activation factor worked out at 0.967 and the activity change, negative = activation was 3.3% (inactive).
On to `CCN(CC)S(=O)(=O)c1ccc2c(c1)nc(SCc1nc3ccsc3c(=O)[nH]1)n2CC`, for which the activation factor amounted to 0.992 and the activity change, negative = activation was 0.85% (inactive).
The matching figures for `COC(=O)Nc1ccc2c(c1)OCO2`: 0.903 and 9.6% (inactive).
For the molecule `COc1ccc(NC(=O)CCS(=O)(=O)c2cccc3nonc23)c(OC)c1`, the activation factor was found to be 0.945 and the activity change, negative = activation was 5.5% (inactive).
The matching figures for `Cc1ccccc1NC(=O)CCN1CCN(Cc2ccccc2)CC1`: 1.13 and -13.2% (inactive).
The matching figures for `O=C(Nc1cccc(S(=O)(=O)N2CCCCC2)c1)Nc1ccc(Cl)cc1Cl`: 4.41 and -341% (active).
On to `O=C(Nc1cccc(C(F)(F)F)c1)Nc1ccc(N2CCCC2)c(S(=O)(=O)Nc2ccccc2Cl)c1`, for which the activation factor was 1.67 and the activity change, negative = activation was -66.9% (inactive).
The matching figures for `CC1(C)N=C(SCC(=O)Nc2ccccc2)C(c2ccc(Cl)cc2)=N1`: 0.943 and 5.75% (inactive).
The matching figures for `Nc1c(C(=O)NCCc2ccccc2)nnn1Cc1ccc(Cl)cc1`: 1.1 and -9.55% (inactive).
Consider `Cc1cc(C)cc(NC(=O)NCc2c(-c3ccccc3)noc2C)c1`, for which the activation factor is 2.73 and the activity change, negative = activation was -173% (active).
The matching figures for `COc1cccc(NC(=O)Nc2cccn(Cc3ccccc3)c2=O)c1`: 1.01 and -1.1% (inactive).
The matching figures for `CC(C)S(=O)(=O)c1csc(NC(=O)Nc2ccc(Cl)cc2)c1Cl`: 2.16 and -116% (active).
The matching figures for `CSc1ccccc1NC(=O)Nc1cccc(Cl)c1`: 1.48 and -48.5% (inactive).
